Laboratory results: PubChem BioAssay (NCATS)
A number with no mark means an inactive call. Calls come from the whole dose curve.

Assay: qHTS drug screen for cell cycle checkpoint inhibitors in PARPi-resistant BRCA-mutant ovarian cancer cell lines. (AID 1963452)
Details: PEO1/OlaR viability, CellTiter-Glo luminescence, 96 h; stronger effect = lower value
Method in brief: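 PEO1, PEO4 and PEO1/OlaR ovarian cancer cells, 600 per well, exposed 96 h at 37C to a dilution series. Viability read by CellTiter-Glo luminescence, normalized to DMSO and empty wells; activity summarized as Z-AUC.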

Compound | Z-AUC
Nc1ncnc2c1nc(Cl)n2[C@@H]1O[C@H](CO)[C@@H](O)[C@@H]1O | 0.764
COCCOc1nc(-c2ccc(Cl)c(Cl)c2)n(-c2ccc(NC(=O)CCl)cc2)n1 | -0.18
CCOC(CN1C(=O)[C@](CC(=O)Nc2ccc(C)cc2)(NC(=O)Nc2ccc(C)cc2)c2ccccc21)OCC | 1.21
CN(C)Cc1ccc(-c2nc3cccc4c3n2CCNC4=O)cc1 | 0.426
Clc1ccc(C(c2ccc(Cl)cc2)n2cc[n+](CC(OCc3ccc(Cl)cc3Cl)c3ccc(Cl)cc3Cl)c2)cc1 (configuration not stated) | 0.167
O=c1c(-c2ccc(O)cc2)coc2cc(O)ccc12 | 1.12
CCNc1cc(NC2CCC(O)CC2)nc(Nc2ccc3c(ccn3Cc3ccccc3)c2)n1 (configuration not stated) | 0.474
Oc1ccc(C2CCN(c3ccnc4ccccc34)CC2)cc1O | 0.817
COc1cc2ncnc(-n3nc(-c4ccccn4)nc3N)c2cc1OC | -0.168
c1ccc2c(Cc3c[nH]c4ccccc34)c[nH]c2c1 | 0.829
NS(=O)(=O)c1cccc2c1C(=O)c1cccc(O)c1C2=O | -1.32
O=C(CCN1CCN(C(=O)OCc2cc(Cl)cc(Cl)c2)CC1)c1ccc2[nH]c(=O)oc2c1 | 0.428
C[C@]12CCC3c4ccc(O)cc4CCC3C1CCC2=O (some centres not stated) | 1.36
Cc1ccc(C(=O)Nc2cccc(C(F)(F)F)c2)cc1Nc1nc(-c2cccnc2)nc2c1cnn2C | 0.462
Oc1ccc(C2=Cc3ccc(O)cc3OC2)cc1 | -0.664
N#CC1(c2ccc(NC(=O)c3cccnc3NCc3ccncc3)cc2)CCCC1 | 1.21
CCS(=O)(=O)N1CC(CC#N)(n2cc(-c3ncnc4[nH]ccc34)cn2)C1 | 0.685
CCOC(=O)C1=C(N)Oc2ccc(Br)cc2C1C(C#N)C(=O)OCC (configuration not stated) | 1.64
COc1cc(N2CCC(N3CCN(C)CC3)CC2)ccc1Nc1ncnc(Nc2ccccc2S(=O)(=O)C(C)C)n1 | 0.282

Compound | Z-AUC
O=C(Nc1ccccc1Br)N[C@@H]1CCN(c2ccc(C(F)(F)F)cn2)C1 | -0.871
CN1CCN(CCOc2cc(OC3CCOCC3)c3c(Nc4c(Cl)ccc5c4OCO5)ncnc3c2)CC1 | 0.642
O=C(N[C@@H](c1ccccc1)[C@@H]1CCCCN1)c1cccc(C(F)(F)F)c1Cl | 0.7
CNC1CCC(N(Cc2cccc(-c3ccncc3)c2)C(=O)c2sc3c(F)ccc(F)c3c2Cl)CC1 (configuration not stated) | -0.961
Cc1ccc(C(C)(O)c2nc3ccccc3s2)c(C)c1 (configuration not stated) | 0.398
NC(=O)c1ccc2nc(-c3ccc(Oc4ccc(Cl)cc4)cc3)[nH]c2c1 | -1.56
COc1cc(NC(=O)c2ccc(-c3ccc(Cl)cc3)o2)cc(OC)c1 | -0.479
c1cc(-c2sc(-c3ccncc3)c(-c3ccncc3)c2-c2ccncc2)ccn1 | 1.76
Cc1ccc(/C=N/NC(=O)c2ccccc2Oc2ccccc2)o1 | 0.785
CC(C)(C(=O)NCC(F)(F)C(F)(F)F)C(=O)N[C@@H]1C(=O)Nc2ccccc2-c2ccccc21 | 0.455
COc1ccc2c(Oc3ccc(NC(=O)c4c(C)n(CC(C)(C)O)n(-c5ccccc5)c4=O)nc3)ccnc2c1 | 0.509
Cc1c(NC(=O)c2ccc(C(C)(C)C)cc2)cccc1-c1cn(C)c(=O)c(Nc2ccc(C(=O)N3CCOCC3)cc2)n1 | 1.16
Cc1nc(N)sc1-c1ccnc(Nc2ccc(N3CCOCC3)cc2)n1 | -0.158
CC[C@@]1(O)C[C@H](O[C@H]2C[C@H](N(C)C)[C@H](O[C@H]3C[C@H](O)[C@H](O[C@H]4CCC(=O)[C@H](C)O4)[C@H](C)O3)[C@H](C)O2)c2c(cc3c(c2O)C(=O)c2c(O)cccc2C3=O)[C@@H]1C(=O)OC | -0.814
COc1ccc(-c2coc3cc(O)cc(O)c3c2=O)cc1 | 1.34
N#Cc1ccc(NC(=O)Nc2ccccc2Br)c2n[nH]nc12 | 1.45
COc1cccc([C@@H](C)NCCCc2ccccc2Cl)c1 | 0.861
Cc1ccc(F)c(NC(=O)Nc2ccc(-c3cccc4[nH]nc(N)c34)cc2)c1 | 1.25
